# Assay outcomes: PubChem, National Center for Advancing Translational Sciences (NCATS)
# HCV inhibitor: inhibitors of hepatitis C virus infection; Huh7.5.1 HCVcc-Cre infection, luciferase reporter, 44 h; Potency, µM (top dose mostly 41.8 µM), for inactives: at the top dose activity change, negative = inhibition, usual class: inhibitors; actives 3.4% (n = 340,000); AID 651820; active means well fitted inhibition curve with a large enough effect; inconclusive means small, poorly fitted or top-dose-only effect, or another doubt; inactive means no such curve, though single readings can be large or run the other way; further: potency means the concentration at half of the fitted maximal effect
#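 Infectious HCV cell culture screen: compound-treated cells (1,000/well, pre-plated 4 h) are infected with HCVcc-Cre at roughly 0.5 moi and grown 44 h. Infection is quantified by luciferase signal after 15 min substrate incubation at room temperature.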
# Vaccinia mCherry: vaccinia inhibition (mCherry reporter). Vaccinia virus mCherry reporter infection, fluorescence. AID 720579. Potency, µM (titrated, usually from 36.5 µM), for the others: at the highest dose activity change, negative = inhibition, most hits filed as inhibitors. actives 0.63% (n = 310,000); calls by dose curve; tested in A549 cells; further: potency means the concentration at half of the fitted maximal effect; nearly all actives have a fitted effect of over 35% in size
# HCMV antiviral: blocks human cytomegalovirus replication | HFF cells, HCMV-luciferase reporter, 72 h; hits give low values | AID 1259415 | actives 4.5% (n = 410,000) | activity change, negative = inhibition, % at 57.5 µM; in the data active means activity change below about -60%; inconclusive means no clear call, values can overlap the other calls; inactive means above about -39%
#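 Luciferase read-out from HCMV-luciferase-infected HFFs (MOI 1 PFU/cell) 72 h post infection at 37C; compounds added after 16 h cell attachment; activity normalized between buffer-only basal and Salinomycin (10uM) inhibitor controls.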
# FMDV antiviral: blocks foot and mouth disease virus. Potency, µM (titrated, usually from 57.9 µM), for inactives: at the highest dose activity change, negative = inhibition, most hits filed as inhibitors. AID 1159524. actives 1.2% (n = 410,000). FMDV antiviral cell-based qHTS; calls by dose curve; tested in HEK293T cells; further: read-out not given here; potency means the concentration at half of the fitted maximal effect; nearly all actives have a fitted effect of over 45% in size
# Vaccinia Venus: inhibitors of vaccinia virus (Venus reporter) | AID 720580 | Vaccinia virus Venus reporter expression, fluorescence | actives 0.46% (n = 330,000) | Potency, µM (titrated, usually from 36.5 µM), for the others: top-dose activity change, negative = inhibition, usual class: inhibitors; calls by dose curve; tested in A549 cells; further: potency means the concentration at half of the fitted maximal effect; nearly all actives have a fitted effect of over 30% in size
# The depositor's hits bear a star; i = inactive; ? = inconclusive; . = no result given. This is a sample that favours compounds with a hit; in the whole collection about 7.3% have one here. On the % scale 0 is the no-effect control and ±100 the full control effect.
SMILES,HCV inhibitor,Vaccinia mCherry,HCMV antiviral,FMDV antiviral,Vaccinia Venus
COP(=S)(OC)Oc1ccc([N+](=O)[O-])cc1,.,?,.,22.4µM*,?
Cc1ccc2[nH]c3c(=O)n(CC(=O)N(C)c4cc(Cl)ccc4C)ncc3c2c1,.,?,-22.2,0.0%,-24.2%
C=CCNC(=S)Nc1c(C(=O)OC)[nH]c2cc(OC)ccc12,13.1%,.,81.2,24.9%,.
CCN(CC)c1ccc(NC(=O)c2cccc(OC)c2)c(C)c1,?,-8.7%,0.1,10.5%,?
COc1cccc(Cn2c(=O)c(-c3cc(F)cc(F)c3)nc3cnc(N(C)C)nc32)c1,.,.,.,-9.1%,.
COc1cc(NC(=O)CSc2ccc(-c3ccccn3)nn2)cc(OC)c1,?,11.2µM*,?,0.0%,?
Cc1noc(-c2ccc(C(F)(F)F)cc2)c1NC(=O)Nc1ccc(Cl)cc1,?,.,-87.7*,?,.
COc1cccc(C(=O)NCCc2csc3nc(-c4ccccc4F)nn23)c1OC,.,-3.9%,7.2,0.0%,-6.1%
Cc1ccc(NC(=O)c2ccc([N+](=O)[O-])o2)c(C)c1,14.1µM*,.,-24.6,-9.2%,.
COc1cc(/C=C2\SC(=S)N(CCC(=O)N3CCCCC3)C2=O)cc(OC)c1OC,?,-20.2%,?,28.2µM*,-10.1%
Cc1nc2ccccc2c(=O)n1Cc1ccco1,?,.,-2.0,-6.0%,.
O=[N+]([O-])c1ccc(NC2CCCC2)cc1,-9.4%,-1.5%,6.7,-2.2%,-17.8%
O=C(Nc1ccc(F)c(F)c1)c1oc2ccccc2c1NC(=O)C1CCCO1 (configuration not stated),-13.5%,2.9%,-64.8*,-9.3%,4.2%
CCOC(=O)c1ccccc1NC(=O)CSc1cn(CC(=O)N2CCCCC2)c2ccccc12,.,-9.3%,1.1,-12.4%,-3.7%
Oc1c(C(Nc2ccccn2)c2cccnc2)cc(Cl)c2cccnc12 (configuration not stated),?,?,1.7,-24.6%,?
CCOc1ccccc1NC(=O)CN1CCN(Cc2ccccc2)CC1,-3.3%,.,?,-7.9%,.
O=C(O)C1CC=CCC1C(=O)Nc1ccc(S(=O)(=O)N2CCCc3ccccc32)cc1 (configuration not stated),12.8%,.,-76.4*,-10.4%,.
Cc1nn2c(=O)cc(COC(=O)c3ccccc3NC(=O)C(C)Oc3ccccc3)nc2s1 (configuration not stated),.,i,-29.5,0.0%,-21.0%
Cc1ccc(C)c(NC(=O)Cn2c(=O)n(CCCS(=O)(=O)C3CCCCC3)c(=O)c3ccccc32)c1,.,-8.3%,-15.9,-5.3%,-9.2%
CCCCCn1c(=N)n(CC(O)COc2ccccc2OC)c2ccccc21 (configuration not stated),11.2µM*,?,-37.4,?,?
COc1ccc(CC(=O)Nc2cccc(S(=O)(=O)N3CCOCC3)c2)cc1OC,3.55µM*,.,-66.1*,?,.
Cc1cc(C)c[n+](-c2nc3ccccc3nc2[N-]S(=O)(=O)c2ccc(Cl)cc2)c1,14.4%,-2.3%,-32.3,38.2%,-12.9%
COc1ccccc1N1CCN(S(=O)(=O)c2cc(C(=O)Nc3ccc(Oc4ccccc4)cc3)ccc2F)CC1,.,-2.6%,-67.1*,?,-24.4%
CC(C)(C)c1ccc(C(=O)Nc2ccc3nc(SCC(=O)N4CCCC4)sc3c2)cc1,.,?,-96.7*,10µM*,?
O=C(CCCN1C(=O)/C(=C/c2cccc(Br)c2)SC1=S)Nc1ccccn1,11.2µM*,.,-101.5*,-0.4%,.
SMILES,HCV inhibitor,Vaccinia mCherry,HCMV antiviral,FMDV antiviral,Vaccinia Venus
CN(C)S(=O)(=O)c1ccc(/C(O)=C2/C(=O)C(=O)N(Cc3cccnc3)C2c2ccncc2)cc1 (configuration not stated),7.1%,.,-11.2,3.8%,.
COc1ccc(C(=O)CSc2nnc(CNc3ccc(C)cc3C)n2Cc2ccco2)cc1,6.31µM*,.,41.1,-18.2%,.
CCc1nc2c(OCc3ccc(F)cc3)cccn2c1N(C)C(=O)COc1ccccc1,.,-5.2%,-10.7,31.6µM*,-19.4%
Cc1cccc(OCC(=O)Nc2ccc(N3CCN(C(=O)c4ccccc4)CC3)cc2)c1,?,-1.0%,-35.8,28.2µM*,-21.3%
COc1ccc(-c2oc(=O)c3cc(OC)c(OC)cc3c2C#CCCO)cc1,3.16µM*,-23.0%,-18.2,0.0%,-16.5%
COc1ccc(Cl)cc1Nc1nc(-c2sc(NC(=O)c3ccco3)nc2C)cs1,2.51µM*,-26.8%,-31.9,-23.4%,-22.8%
Cc1ccccc1C(=O)N1CCC(C(=O)N2CCN(Cc3ccc4c(c3)OCO4)CC2)CC1,-9.8%,-6.4%,-101.7*,?,-4.7%
CC(=O)NNC(=O)c1[nH]c2ccc(Cl)cc2c1-c1ccccc1,8.8%,.,-3.5,-1.1%,.
CCc1ccc(NC(=O)c2sc3nc(C)c(Cl)c(C)c3c2NC(=O)c2ccccc2)cc1,.,4.7%,7.4,-2.2%,-3.8%
O=C1c2cc(Br)ccc2OC2C=CC=CC12 (configuration not stated),2.3%,i,-1.7,45.9%,-8.7%
NC(=O)CSCc1cccc(Br)c1,7.2%,.,26.3,12.0%,.
Cc1cc(Nc2cccc(F)c2)nc(N2CCOCC2)n1,3.55µM*,.,167.1,-9.0%,.
Cc1ccccc1NC(=O)c1cc(C(=O)c2cc(Cl)ccc2O)cn(-c2ccccc2C)c1=O,12.6µM*,?,-65.2*,?,?
Cc1ccc(S(=O)(=O)/N=C2\C=C(Nc3cccc(C(=O)O)c3)C(=O)c3ccccc32)c(C)c1,10.5%,-12.9%,-72.6*,?,-23.9%
COc1cccc(/C=N/NC(=O)COc2cccc3cccnc23)c1O,?,12.6µM*,-6.0,-8.2%,-25.3%
O=C(Nc1ccc(Cl)c([N+](=O)[O-])c1)C(Sc1ccccc1)c1ccccc1 (configuration not stated),?,-19.6%,-102.3*,?,?
CCOc1ccccc1-c1ccc(C(=O)NCc2ccccc2)o1,14.1µM*,-26.8%,-1.8,29.5%,?
CCCCN(C(=O)c1ccc(C)o1)c1c(N)n(CC(C)C)c(=O)[nH]c1=O,3.2%,.,-21.9,-8.6%,.
O=C(NCc1ccccc1F)C1CCCN(S(=O)(=O)c2ccc(-n3cnnn3)cc2)C1 (configuration not stated),3.3%,i,-76.7*,?,-17.0%
CCCN1CCN(CCCNC(=O)c2cnn(-c3ccc(F)cc3)c2-n2cccc2)CC1,.,-4.0%,-9.6,24.8%,-6.1%
CC(C)(C)C1CCc2c(sc(NC(=O)c3ccco3)c2C(N)=O)C1 (configuration not stated),13.3%,-5.3%,-35.3,31.7%,-8.3%
CCOC(=O)c1c(NC(=O)CN2CCN(C)CC2)sc(C(=O)Nc2ccccc2)c1C,6.31µM*,-6.8%,-7.6,16.6%,-24.2%
